The results in this text go back to PubChem BioAssay (NCI).

This is part of a sample that, as a whole, favours compounds with a hit. Of some 83,000 tested, about 20% had one in any assay.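 In brief: 96-well plates, 48 h treatment, single concentration, percent growth endpoint.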 Unmarked numbers belong to inactive results. Activity calls are given as the source filed them. Rule for the calls: active = growth percent below 10; inactive = the rest.

Test systems include NCI-H23 lung; NCI-H226 lung; NCI-H322M lung; HOP-62 NSCLC; NCI-H460 lung; HOP-92 NSCLC; NCI-H522 lung; A549/ATCC NSCLC; 786-0 renal; COLO 205 colon; DU-145 prostate; K-562 leukemia; MALME-3M melanoma; MDA-MB-231 breast; RXF 393 renal; SF-268 CNS; SF-295 CNS; SF-539 CNS; UACC-257 melanoma; M14 melanoma.
Assay in all cases: NCI-60 one-dose screen, 48 h (100 = growth as untreated, 0 = no growth, -100 = all killed)
Details in all cases: 10 µM unless noted

Take `CC(=O)N1N=C(c2ccc(Nc3nc(Nc4ccc(F)cc4)nc(Nc4ccc(F)cc4)n3)cc2)CC1c1ccc(N(C)C)cc1` (stereo not given): the growth was 52.2% in the test on NCI-H23 lung; 74.6% with NCI-H226 lung; 84% with NCI-H322M lung; 54.5% in the test on HOP-62 NSCLC; 54.3% with NCI-H460 lung; 35.3% in the test on HOP-92 NSCLC. Also, the growth is 46% with NCI-H522 lung; 39.3% in the test on A549/ATCC NSCLC; 58.5% with 786-0 renal; 46.6% in the test on COLO 205 colon; 78.2% in the test with DU-145 prostate; 16.8% in the test on K-562 leukemia. Also, the growth was 42.1% with MALME-3M melanoma; 70% in the test on MDA-MB-231 breast; 9.66% (active) with RXF 393 renal; 74.4% in the test on SF-268 CNS; 18.2% in the test with SF-295 CNS; 65.5% in the test on SF-539 CNS. Moreover, the values for the growth in the test on UACC-257 melanoma and in the test with M14 melanoma were 74.2% and 40.2%, respectively.

For `COc1cc2c3c(c4c5ccccc5[nH]c4c2c(OC)c1OC)C(=O)N(CCN1CCCCC1)C3=O`, the growth in the test on NCI-H23 lung is 17.5%; in the test on NCI-H226 lung, 28.2%; with NCI-H322M lung it was 32%; in the test with HOP-62 NSCLC it was 41.7%; in the test with NCI-H460 lung, -48.3% (active); with HOP-92 NSCLC, 48.7%. In addition, the growth is 36.3% in the test on NCI-H522 lung; -63.3% (active) with A549/ATCC NSCLC; -85.9% (active) in the test with 786-0 renal; 28.3% in the test with COLO 205 colon; -91.2% (active) in the test with DU-145 prostate; 3.53% (active) in the test with K-562 leukemia. Moreover, the growth with MALME-3M melanoma is 32%; with MDA-MB-231 breast it was 38.1%; with RXF 393 renal, -9.89% (active); in the test with SF-268 CNS it was 22.7%; in the test on SF-295 CNS, 32.9%; in the test on SF-539 CNS it was 41.4%. In addition, the values for the growth in the test with UACC-257 melanoma and in the test on M14 melanoma were 42.2% and 12.3%, respectively.

For `O=C(NCCNC(c1ccccc1)C(NCCNC(=O)c1ccccc1)c1ccccc1)c1ccccc1` (stereo not given), the growth is 83.3% in the test with NCI-H23 lung; 100% with NCI-H226 lung; 95.7% with NCI-H322M lung; 104% with HOP-62 NSCLC; 59.6% with NCI-H460 lung; 84.8% in the test with HOP-92 NSCLC. Also, the growth in the test with NCI-H522 lung is 69.4%; with A549/ATCC NSCLC, 106%; in the test on 786-0 renal, 106%; in the test on COLO 205 colon it was 106%; in the test with DU-145 prostate, 19.8%; with K-562 leukemia, 81.6%. The growth was 101% in the test on MALME-3M melanoma; 98% in the test on MDA-MB-231 breast; 72.9% in the test with RXF 393 renal; 99.7% with SF-268 CNS; 81.8% in the test on SF-295 CNS; 103% in the test on SF-539 CNS. The figures for the growth in the test with UACC-257 melanoma and with M14 melanoma were 96.9% and 86.3%, respectively.

For the compound `COc1ccc(-c2cc(-c3cc(OC)ccc3OC)nc(SCC(C)=O)c2C#N)cc1`, the growth in the test on NCI-H23 lung was 76.1%; in the test with NCI-H226 lung it was 83.4%; with NCI-H322M lung, 97.6%; with HOP-62 NSCLC, 75.5%; with NCI-H460 lung, 78.8%; in the test on HOP-92 NSCLC it was 38.2%. Moreover, the growth is 54.9% in the test with NCI-H522 lung; 49.4% in the test on A549/ATCC NSCLC; 75% with 786-0 renal; 78.2% in the test with COLO 205 colon; 73.7% with DU-145 prostate; 72.2% with K-562 leukemia. In addition, the growth in the test with MALME-3M melanoma was 92%; in the test on MDA-MB-231 breast, 50.9%; in the test with RXF 393 renal, -0.171% (active); with SF-268 CNS, 65.8%; in the test with SF-295 CNS it was 58.5%; in the test on SF-539 CNS, 64.9%. For the same compound, the growth in the test with UACC-257 melanoma is 93.5%; in the test with M14 melanoma, 69.8%.

For the compound `O=[N+]([O-])c1ccccc1Nc1ccc2ccccc2c1`, the growth in the test with NCI-H23 lung is 97.7%; in the test on NCI-H226 lung it was 97.1%; in the test with NCI-H322M lung, 108%; in the test with HOP-62 NSCLC it was 82.7%; in the test on NCI-H460 lung it was 84.4%; in the test on HOP-92 NSCLC, 82.9%. Moreover, the growth in the test with NCI-H522 lung is 87.8%; with A549/ATCC NSCLC, 47.8%; in the test on 786-0 renal, 83.5%; in the test with COLO 205 colon, 72.5%; in the test with DU-145 prostate it was 107%; in the test on K-562 leukemia, 84.8%. Moreover, the growth is 106% with MALME-3M melanoma; 91.9% in the test on MDA-MB-231 breast; 133% in the test with RXF 393 renal; 95.5% in the test with SF-268 CNS; 98.3% in the test with SF-295 CNS; 97% with SF-539 CNS. In addition, the growth is 92.8% with UACC-257 melanoma and 91.3% in the test on M14 melanoma.

Take `CCOc1ccc(/C=C/C(=O)c2cccc(OCCCOc3cccc(C(=O)/C=C/c4ccc(OCC)cc4)c3)c2)cc1`: the growth was 83.9% with NCI-H23 lung; 73.8% in the test on NCI-H226 lung; 84.5% with NCI-H322M lung; 107% with HOP-62 NSCLC; 65.4% in the test with NCI-H460 lung; 91.6% with HOP-92 NSCLC. In addition, the growth in the test on NCI-H522 lung is 74%; in the test with A549/ATCC NSCLC it was 85.4%; in the test on 786-0 renal, 100%; with COLO 205 colon, 116%; in the test on DU-145 prostate, 82.8%; in the test with K-562 leukemia it was 69.9%. The growth is 100% in the test with MALME-3M melanoma; 83.3% in the test on MDA-MB-231 breast; 105% in the test on RXF 393 renal; 85.3% in the test with SF-268 CNS; 76.4% in the test on SF-295 CNS; 110% in the test on SF-539 CNS. For the same compound, the growth was 82.7% in the test with UACC-257 melanoma and 69% in the test with M14 melanoma.

In the case of `Cc1ccc(O)c(NC(=O)c2cccc(Nc3ccnc(C(F)(F)F)c3)c2)c1`, the growth with NCI-H23 lung is 44.1%; with NCI-H226 lung, 44.8%; with NCI-H322M lung, 86.5%; in the test with HOP-62 NSCLC it was 85.6%; in the test with NCI-H460 lung, 55.4%; in the test with HOP-92 NSCLC it was 77.6%. The growth in the test on NCI-H522 lung was 43.1%; with A549/ATCC NSCLC, 60.3%; in the test on 786-0 renal it was 50%; in the test on COLO 205 colon it was 128%; in the test on DU-145 prostate it was 80.9%; in the test on K-562 leukemia it was 40.9%. Besides, the growth was 70.1% in the test on MALME-3M melanoma; 58.9% in the test with MDA-MB-231 breast; 91.2% in the test with RXF 393 renal; 76.6% with SF-268 CNS; 40.3% with SF-295 CNS; 72.6% in the test with SF-539 CNS. The results for the growth in the test on UACC-257 melanoma and in the test on M14 melanoma were 58.7% and 68.4%, respectively.
